These results are taken from PubChem BioAssay (NCATS).

“And” between values parts separate entries of the source, which are not always exact repeats. Identical values can stand only once. Unmarked numbers belong to inactive results. Records with an inconclusive call do not appear. The source made the active and inactive calls. Unless noted, calls come from the whole dose curve; as a rule, active = well fitted curve in the direction sought with a large enough effect; inconclusive = small, poorly fitted or top-dose-only effect, or another doubt; inactive = no such curve, though single readings can be large; an effect the other way counts as inactive or inconclusive.

A short description of experiment [1]: Cell Viability - Hek293 (AID 427;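 active = compounds whose dose-response curve shows a full or clear partial loss of cell viability, called from curve shape rather than a numeric limit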;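 note: potency is the fitted concentration of half-maximal effect; cells exposed to compound for 40 hours at 37 °C before reading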). To be noted: qHTS. The method in brief:
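HEK293 cells in complete medium were exposed to compound for 40 hr at 37 °C, then cellular ATP was read by CellTiter-Glo luminescence. Data were normalized to DMSO (basal) and 100 uM tamoxifen (100% inhibition), and AC50 came from Hill fits.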

Experiment [2] can be described thus: Cell Viability - NIH 3T3 (AID 541).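 Note: plate controls were DMSO alone for no effect and tamoxifen positive control for full effect; nearly all actives have a fitted effect of over 25% in size.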 The settings on record: NIH 3T3 cell viability, qHTS; activity change, negative = cytotoxicity: at 92.2 µM (top of the series). The method in brief:
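Cells seeded at 1000/well, rested 5 hr at 37 °C, then dosed and incubated 40 hr at 37 °C. CellTiter-Glo added, 20 min room temperature, luminescence read. AC50 by Hill fit.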

Experiment [3] in a line: Cellular Toxicity (caspase-3) MRC-5 (AID 659).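 Note: 0% = DMSO basal and 100% = 10 µM staurosporine.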 A digest of the protocol: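 Apoptosis readout in MRC-5 cells: luciferase light generated after caspase 3/7 cleaves a peptide-aminoluciferin substrate, measured post 16 hr compound incubation at 37 °C.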
In experiment [4] the target is Cytochrome P450 3A4 (Homo sapiens) (UniProt P08684). Briefly: qHTS Assay for Inhibitors and Substrates of Cytochrome P450 3A4 (AID 884). Note: nearly all actives have a fitted effect of over 50% in size. Note: potency is the fitted concentration of half-maximal effect. A digest of the protocol: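 Luminescent readout of luciferin produced by CYP3A4 (20 nM) dealkylation of Luciferin-PPXE, 25 uM (its KM). NADPH-driven reaction ran 60 min at RT after 10 min compound preincubation; data scaled to 57 uM ketoconazole as 100% inhibition.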
Sequence of Cytochrome P450 3A4 (Homo sapiens) (P08684 whole entry, looked up): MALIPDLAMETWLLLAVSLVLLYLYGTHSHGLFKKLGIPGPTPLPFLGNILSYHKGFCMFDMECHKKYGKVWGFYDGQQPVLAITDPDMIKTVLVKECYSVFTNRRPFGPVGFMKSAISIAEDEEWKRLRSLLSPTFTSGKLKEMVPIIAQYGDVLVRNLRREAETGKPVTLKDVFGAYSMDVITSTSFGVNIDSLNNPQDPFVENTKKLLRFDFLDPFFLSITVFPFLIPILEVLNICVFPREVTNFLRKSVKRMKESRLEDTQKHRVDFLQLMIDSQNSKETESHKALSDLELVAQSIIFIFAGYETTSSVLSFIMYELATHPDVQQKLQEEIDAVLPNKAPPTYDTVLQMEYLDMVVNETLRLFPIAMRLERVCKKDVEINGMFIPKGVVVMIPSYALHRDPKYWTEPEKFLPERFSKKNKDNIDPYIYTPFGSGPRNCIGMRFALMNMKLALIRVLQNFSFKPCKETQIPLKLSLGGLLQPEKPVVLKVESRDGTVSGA

Experiment [5] concerns the target Glucocorticoid receptor (Homo sapiens) (UniProt P04150). Briefly: qHTS assay for small molecule agonists of glucocorticoid receptor signaling (AID 588532; active = well fitted curve in the direction sought with a large enough effect in the signal ratio, with a control signal flat; the % refers to the signal ratio;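 note: 100% = dexamethasone at 0.1 µM and 0% = DMSO only wells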). The settings on record: HeLa MMTV-bla, beta-lactamase ratio, agonist, 18 h; stronger effect = higher value; percent of dexamethasone control, DMSO zero. A digest of the protocol:
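MMTV-bla HeLa, beta-lactamase reporter; medium with 1% charcoal/dextran-stripped FBS; cpds up to 92 uM, 18 h, 37 C; CCF4 readout 460/530 nm; Hill fit → EC50, efficacy vs 0.1 uM dexamethasone = 100%.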

For experiment [6], the target named is Vitamin D3 receptor (Homo sapiens) (UniProt P11473). As to the kind of experiment: qHTS assay for small molecule antagonists of vitamin D receptor signaling (AID 588541; calls by dose curve;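 note: receptor activated by calcitriol during compound treatment; % is set by controls: 0 for no effect and ±100 for the full control effect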). A digest of the protocol:
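VDR-UAS-bla HEK293T cells (2000/well, 2% charcoal-stripped FBS) were treated with titrated compounds plus 1-alpha,25-dihydroxyvitamin D3 (50 nM or 3 nM final) for 16 h at 37 C. CCF4 beta-lactamase fluorescence was read; Hill fits gave IC50.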

The target in experiment [7] is Thyroid hormone receptor beta (Homo sapiens) (UniProt P10828). Briefly: qHTS assay for small molecule agonists of thyroid hormone receptor beta signaling (AID 588545; calls by dose curve;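 note: 0% = DMSO only and 100% = 10 nM T3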). The method in brief: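 TR-UAS-bla-GripTite HEK 293 cells in medium with 2% charcoal/dextran FBS, 0.1 mM NEAA and 1 mM sodium pyruvate were treated with titrated compounds for 18 hrs at 37 C. Beta-lactamase reporter was read with CCF4 dye (ex 405, em 460/530 nm); EC50 from Hill fits.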
Sequence of Thyroid hormone receptor beta (Homo sapiens) (P10828 whole entry, looked up): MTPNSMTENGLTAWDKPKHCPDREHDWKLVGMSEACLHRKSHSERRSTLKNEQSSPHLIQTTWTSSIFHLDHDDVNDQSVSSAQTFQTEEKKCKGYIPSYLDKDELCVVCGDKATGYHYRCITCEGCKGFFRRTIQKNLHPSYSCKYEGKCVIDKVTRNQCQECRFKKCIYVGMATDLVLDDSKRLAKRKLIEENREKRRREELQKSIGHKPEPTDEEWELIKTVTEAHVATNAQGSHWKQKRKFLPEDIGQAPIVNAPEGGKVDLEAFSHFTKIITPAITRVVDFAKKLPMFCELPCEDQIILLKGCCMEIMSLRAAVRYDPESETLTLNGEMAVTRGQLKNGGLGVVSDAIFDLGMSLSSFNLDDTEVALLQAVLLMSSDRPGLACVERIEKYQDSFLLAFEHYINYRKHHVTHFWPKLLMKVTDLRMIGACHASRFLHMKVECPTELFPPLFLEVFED

Experiment [8] in a line: qHTS assay for small molecule agonists of the antioxidant response element (ARE) signaling pathway (AID 651741; active = well fitted activation curve with a large enough effect in the signal ratio; the % refers to the signal ratio; note: potency is the fitted concentration of half-maximal effect; for activation: % of control where 0% means no effect). The method in brief:
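Reporter: beta-lactamase under ARE, stably in HepG2. Exposure: 16 h, 37 C, compounds delivered in DMSO by pin tool after 5 h cell preincubation. Readout: FRET substrate fluorescence after 2 h at RT.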

The nature of experiment [9]: qHTS assay for small molecule activators of the nuclear factor-kappa B (NF-kB) signaling pathway (AID 651749; active = well fitted activation curve with a large enough effect in the signal ratio; the % refers to the signal ratio; note: % of control where 0% means no effect). The settings on record: NF-kB-bla ME-180 cells, beta-lactamase FRET ratio, 16 h; stronger effect = higher value. The method in brief:
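Human ME-180 cervical cells with an NF-kB-bla construct; compounds added via 23 nL pin transfer, DMSO as vehicle; incubation 16 hr. Reporter activity measured by FRET disruption.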

The nature of experiment [10]: qHTS assay for small molecule disruptors of the mitochondrial membrane potential - 1 hr assay (AID 651754; calls by dose curve; note: nearly all actives have a fitted effect of over 35% in size; note: potency is the fitted concentration of half-maximal effect). The method in brief:
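Loss of mitochondrial potential shifts the cationic dye from red mitochondrial aggregates to green cytoplasmic monomers. Cells (HepG2) are treated with compound for 1 hr before a 30 min dye incubation at 37C.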

In experiment [11] the target is Tumor necrosis factor (Homo sapiens) (UniProt P01375). As to the kind of experiment: qHTS assay to identify small molecules that stimulate Tumor Necrosis Factor-alpha (TNF-alpha) secretion (AID 651757; active = well fitted curve in the direction sought with a large enough effect in the signal ratio; the % refers to the signal ratio; note: 0% is about no effect). A digest of the protocol:
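Human monocytic THP-1 cells are plated, treated with compound and held at 37 C for 17 hrs. Labeled anti-TNF-alpha antibody mixture is then added; after 3 hr at room temperature, TR-FRET signal reports secreted TNF-alpha.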

Experiment [12] has as its target Nuclear receptor ROR-gamma (Homo sapiens) (UniProt P51449). Briefly: qHTS assay for small molecule antagonists of the retinoid-related orphan receptor gamma (ROR-gamma) signaling pathway (AID 651802). Note: nearly all actives have a fitted effect of over 60% in size. Note: potency is the fitted concentration of half-maximal effect. The method in brief: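 Steps: cells dispensed; compound or DMSO transferred by pin tool; doxycycline added to induce the ROR response element-driven luciferase; plates held 16hr at 37C; ONE-Glo added and luminescence measured.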

A short description of experiment [13]: Cell Viability - Jurkat (AID 426;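 active = dose-dependent loss of cell ATP signal giving a full or clear fitted curve, ranked by lower potency value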; note: potency is the fitted concentration of half-maximal effect). The settings on record: qHTS. The method in brief: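 Cells of the human T-cell leukemia line Jurkat (E6-1) are seeded at 5000 per well, treated with compound across a concentration range for 40 hours at 37 °C, then lysed with CellTiter-Glo; luminescence reports ATP.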
The nature of experiment [14]: Cell Viability - SH-SY5Y (AID 544).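 For viability change, negative = cytotoxic: 0% = DMSO alone and -100% = 100 µM tamoxifen.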 Note: nearly all actives have a fitted effect of over 55% in size. Note: potency is the fitted concentration of half-maximal effect. To be noted: SH-SY5Y neuroblastoma cell viability; viability change, negative = cytotoxic: at 92.2 µM (top of the series). A digest of the protocol:
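Cells were plated at 1500 per well and allowed 5 hr at 37 °C. Compounds were added across a concentration range and incubated 40 hr at 37 °C. CellTiter-Glo was added for 20 min at room temperature before luminescence reading.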

The nature of experiment [15]: qHTS assay for small molecule antagonists of the retinoid-related orphan receptor gamma (ROR-gamma) signaling pathway - cell viability counter screen (AID 720652; active = well fitted curve in the direction sought with a large enough effect in the repeat runs; an effect the other way counts as inactive or inconclusive;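 note: CHO reporter cells with doxycycline-induced ROR-gamma expression; compound exposure lasted 16 hr before ATP read; % is set by controls: 0 for no effect and ±100 for the full control effect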). The method in brief: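 Steps: seed CHO cells bearing TET-inducible ROR and ROR response element-luciferase; rest 5 hr at 37 C; add compound, then doxycycline; incubate 16 hr; add CellTiter-Glo and read luminescence as ATP-based viability.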

Experiment [16] is described as follows: qHTS assay for small molecule activators of the human pregnane X receptor (PXR) signaling pathway (AID 720659; call rule not given here; note: 0% is about no effect).
Experiment [17] addresses Voltage-gated inwardly rectifying potassium channel KCNH2 (Homo sapiens) (UniProt Q12809). As to the kind of experiment: qHTS Assay for Small Molecule Inhibitors of the Human hERG Channel Activity (AID 588834).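 Note: lower thallium flux fluorescence means stronger hERG block; nearly all actives have a fitted effect of over 50% in size.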 Note: potency is the fitted concentration of half-maximal effect. The method in brief: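 Cells were infected with hERG-BacMam virus for 4 hrs at room temperature, grown overnight, then seeded at 2000/well. After dye loading and roughly 10 min compound treatment, thallium influx was triggered and fluorescence recorded.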

Experiment [18] can be described thus: qHTS assay for small molecule activators of the p53 signaling pathway (AID 651743; active = well fitted activation curve with a large enough effect in the signal ratio, not every such curve was filed as active; the % refers to the signal ratio; note: % of control where 0% means no effect). To be noted: HCT-116 p53RE-bla, beta-lactamase FRET ratio, 16 h; activation: stronger effect = higher value. The method in brief:
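Agonist-mode quantitative HTS in HCT-116 cells carrying a p53-response-element beta-lactamase reporter; 16 h compound treatment at 37 C, then FRET substrate loading for 2 h at room temperature and fluorescence read.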

A short description of experiment [19]: Cellular Toxicity (caspase-3) BJ (AID 658).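 Note: cells exposed to compound for 16 hours; 0% = DMSO basal and 100% = 10 µM staurosporine.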 To be noted: Potency: caspase-3 activation. The method in brief:
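Plated BJ cells (1000/well) rested 5 hr, received compound for 16 hr at 37 °C, then Caspase-Glo 3/7 reagent for 1 hr at room temperature before luminescence reading.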

The target in experiment [20] is Vitamin D3 receptor (Homo sapiens) (UniProt P11473). Briefly: qHTS assay for small molecule agonists of vitamin D receptor signaling (AID 588543; calls by dose curve;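 note: 0% = DMSO basal and 100% = reference agonist control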). The method in brief:
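qHTS in agonist mode: compound titrations stimulate a VDR-driven β-lactamase reporter in HEK293T cells over 16 h at 37 °C. Response normalized to 50 nM 1α,25-dihydroxyvitamin D3 = 100%, DMSO = 0%; Hill fitting gives EC50 and maximal response.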

Sequence of Voltage-gated inwardly rectifying potassium channel KCNH2 (Homo sapiens) (Q12809 whole entry, looked up): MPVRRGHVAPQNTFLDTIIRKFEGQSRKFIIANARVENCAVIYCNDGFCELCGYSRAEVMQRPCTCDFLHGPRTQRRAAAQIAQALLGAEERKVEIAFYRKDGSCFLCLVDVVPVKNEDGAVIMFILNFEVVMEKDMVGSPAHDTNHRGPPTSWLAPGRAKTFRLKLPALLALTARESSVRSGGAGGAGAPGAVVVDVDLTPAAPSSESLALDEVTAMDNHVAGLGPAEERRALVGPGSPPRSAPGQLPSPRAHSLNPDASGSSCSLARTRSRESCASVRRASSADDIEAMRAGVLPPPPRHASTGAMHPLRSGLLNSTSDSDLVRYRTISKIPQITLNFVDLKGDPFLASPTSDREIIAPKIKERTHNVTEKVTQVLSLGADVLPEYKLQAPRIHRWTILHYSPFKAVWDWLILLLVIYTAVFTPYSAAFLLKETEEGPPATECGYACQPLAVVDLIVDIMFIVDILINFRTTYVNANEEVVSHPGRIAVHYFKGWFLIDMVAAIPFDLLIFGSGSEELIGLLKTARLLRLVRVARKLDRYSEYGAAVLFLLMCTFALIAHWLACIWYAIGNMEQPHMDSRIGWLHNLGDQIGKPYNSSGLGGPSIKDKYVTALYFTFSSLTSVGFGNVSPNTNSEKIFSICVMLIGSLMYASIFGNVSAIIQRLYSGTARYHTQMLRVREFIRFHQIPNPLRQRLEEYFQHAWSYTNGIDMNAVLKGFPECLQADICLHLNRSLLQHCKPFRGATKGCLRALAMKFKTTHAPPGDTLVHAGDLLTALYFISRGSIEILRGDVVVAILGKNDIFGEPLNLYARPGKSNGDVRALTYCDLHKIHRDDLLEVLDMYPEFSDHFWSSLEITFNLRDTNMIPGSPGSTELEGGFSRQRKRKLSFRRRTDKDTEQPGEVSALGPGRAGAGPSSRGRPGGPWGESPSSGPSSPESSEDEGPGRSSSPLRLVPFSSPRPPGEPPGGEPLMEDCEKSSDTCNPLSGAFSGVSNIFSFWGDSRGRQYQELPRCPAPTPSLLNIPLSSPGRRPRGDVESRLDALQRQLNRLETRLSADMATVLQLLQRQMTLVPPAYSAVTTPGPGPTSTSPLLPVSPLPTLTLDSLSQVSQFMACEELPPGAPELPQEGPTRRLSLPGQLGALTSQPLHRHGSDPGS
Sequence of Glucocorticoid receptor (Homo sapiens) (P04150 whole entry, looked up): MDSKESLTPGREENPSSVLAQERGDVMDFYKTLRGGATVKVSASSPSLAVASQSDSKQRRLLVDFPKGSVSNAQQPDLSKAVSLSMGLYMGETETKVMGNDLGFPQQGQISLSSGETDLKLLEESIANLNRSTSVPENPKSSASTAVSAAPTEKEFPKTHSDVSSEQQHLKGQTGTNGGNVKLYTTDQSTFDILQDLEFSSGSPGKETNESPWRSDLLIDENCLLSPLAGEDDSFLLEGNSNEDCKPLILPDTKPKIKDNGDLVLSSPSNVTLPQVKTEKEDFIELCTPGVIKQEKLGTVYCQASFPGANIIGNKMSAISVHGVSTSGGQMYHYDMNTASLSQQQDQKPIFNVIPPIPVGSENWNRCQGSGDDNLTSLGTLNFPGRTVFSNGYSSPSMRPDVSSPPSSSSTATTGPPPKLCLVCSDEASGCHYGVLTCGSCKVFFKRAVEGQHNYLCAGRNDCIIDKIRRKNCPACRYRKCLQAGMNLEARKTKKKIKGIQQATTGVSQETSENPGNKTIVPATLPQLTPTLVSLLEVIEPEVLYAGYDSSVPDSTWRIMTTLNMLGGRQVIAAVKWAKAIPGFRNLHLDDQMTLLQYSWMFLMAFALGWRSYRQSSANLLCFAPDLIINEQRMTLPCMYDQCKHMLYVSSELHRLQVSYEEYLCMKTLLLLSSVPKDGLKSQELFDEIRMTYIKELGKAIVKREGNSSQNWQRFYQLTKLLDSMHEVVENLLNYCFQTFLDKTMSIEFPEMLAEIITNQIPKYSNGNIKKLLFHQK
Sequence of Nuclear receptor ROR-gamma (Homo sapiens) (P51449 whole entry, looked up): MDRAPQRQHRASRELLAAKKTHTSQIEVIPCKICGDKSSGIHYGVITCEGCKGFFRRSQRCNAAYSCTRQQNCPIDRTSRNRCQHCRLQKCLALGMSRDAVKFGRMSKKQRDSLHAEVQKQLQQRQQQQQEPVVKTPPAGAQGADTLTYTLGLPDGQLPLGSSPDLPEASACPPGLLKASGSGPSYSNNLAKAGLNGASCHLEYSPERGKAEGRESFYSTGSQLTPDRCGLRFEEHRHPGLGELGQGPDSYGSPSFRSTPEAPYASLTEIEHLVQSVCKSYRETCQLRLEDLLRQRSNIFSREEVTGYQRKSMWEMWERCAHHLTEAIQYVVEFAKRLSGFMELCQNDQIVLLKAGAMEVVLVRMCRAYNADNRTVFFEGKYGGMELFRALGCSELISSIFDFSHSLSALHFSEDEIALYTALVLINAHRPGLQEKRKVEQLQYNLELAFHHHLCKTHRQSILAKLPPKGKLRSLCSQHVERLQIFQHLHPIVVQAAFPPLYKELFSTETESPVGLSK
Sequence of Tumor necrosis factor (Homo sapiens) (P01375 whole entry, looked up): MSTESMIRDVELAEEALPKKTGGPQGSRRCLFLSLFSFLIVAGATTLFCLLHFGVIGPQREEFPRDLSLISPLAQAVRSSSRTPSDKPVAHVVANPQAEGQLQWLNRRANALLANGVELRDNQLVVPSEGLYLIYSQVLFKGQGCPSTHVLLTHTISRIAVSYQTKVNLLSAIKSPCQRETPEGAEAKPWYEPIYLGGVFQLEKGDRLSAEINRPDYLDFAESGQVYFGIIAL
Sequence of Vitamin D3 receptor (Homo sapiens) (P11473 whole entry, looked up): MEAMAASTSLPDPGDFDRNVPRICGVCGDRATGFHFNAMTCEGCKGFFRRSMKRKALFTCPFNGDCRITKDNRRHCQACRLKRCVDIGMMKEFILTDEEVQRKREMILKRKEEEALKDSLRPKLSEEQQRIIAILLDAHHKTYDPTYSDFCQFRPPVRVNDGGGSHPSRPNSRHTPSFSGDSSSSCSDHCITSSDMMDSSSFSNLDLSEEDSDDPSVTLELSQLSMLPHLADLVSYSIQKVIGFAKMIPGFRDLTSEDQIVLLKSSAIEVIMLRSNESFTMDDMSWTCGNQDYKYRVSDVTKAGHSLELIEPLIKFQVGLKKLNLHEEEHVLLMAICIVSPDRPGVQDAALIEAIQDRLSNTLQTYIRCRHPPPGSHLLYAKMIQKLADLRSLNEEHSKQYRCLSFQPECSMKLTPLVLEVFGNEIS

As to `CC/C=C/C/C=C/C/C=C/CCCCCCCC(=O)OCC`, the Potency in [1] was above 92 µM; in experiment [4], 10 µM (active); in [8] it was 59.6 µM (active). In addition, the activity change, negative = cytotoxicity in [2] was -19.6%. Besides, in experiment [3], the compound was classed as inactive. For the same compound, the activation in [5] is -2.85%; in experiment [9] it was -1.38%. For the same compound, the Potency result in [6], in experiment [7], in [10], in experiment [11] and in experiment [12] was “inactive” throughout.

Take `Oc1cc2c(cc1O)[C@H]1c3ccc(O)c(O)c3OC[C@@]1(O)C2`: the Potency in experiment [13] is 35.9 µM (active); in experiment [8], 66.8 µM (active); in experiment [12], 11.9 µM (active). In addition, the activity change, negative = cytotoxicity in experiment [2] was -89.3% (active). In addition, the viability change, negative = cytotoxic in experiment [14] is -82.8% (active). Moreover, the outcome in experiment [3] and in [16] was inactive. For the same compound, the activation in experiment [5] was 0.204%; in [9], -1.98%. Moreover, the Potency result in [7], in experiment [10] and in [15] was “inactive” in each case.

For the compound `C=C(C#N)C(=O)OCC`, the Potency in [1] was above 92 µM. In experiment [2], the activity change, negative = cytotoxicity is -117% (active). The Potency entry in experiment [14], in experiment [4], in [7], in experiment [17], in [8] and in [10] was “inactive” each time. Further, the Potency entry in experiment [11], in experiment [12] and in experiment [15] was “inactive” each time. For the same compound, the activation in [5] was -0.945%; in experiment [18], 2.02%; in experiment [9] it was -1.44%. Also, the result in experiment [16] was inactive.

Regarding `O=C=Nc1ccc(Cl)c(Cl)c1`, the Potency was 38.9 µM (active) in experiment [1], 75 µM (active) in experiment [8], 4.22 µM (active) in [10] and 33.5 µM (active) in experiment [12]. The activity change, negative = cytotoxicity in [2] is -122% (active). Moreover, the Potency result in experiment [19], in [4], in experiment [6], in experiment [20], in experiment [17] and in [11] was “inactive” each time. For the same compound, the compound was called inactive in experiment [3] and in experiment [16]. The activation in experiment [5] was 5.86%; in experiment [9], 7.4%.

Take `O=C1c2ccccc2C(=O)C1(O)O`: the Potency was 34.4 µM (active) in experiment [13] and 66.8 µM (active) in [8]. The Potency result in experiment [19], in experiment [4], in experiment [6], in experiment [20], in [7] and in experiment [17] was “inactive” each time. The Potency entry in experiment [11] is “inactive”. For the same compound, the activation in [9] was -0.508%. In addition, the compound was called inactive in experiment [16].

For `CN(C)c1ccc(C(=N)c2ccc(N(C)C)cc2)cc1`, the Potency in [14] is 10 µM (active); in [17] it was 15.8 µM (active); in experiment [12], 5.31 µM (active). Further, the Potency entry in experiment [19], in experiment [6], in experiment [20] and in [7] was “inactive” in each case. Moreover, in [3], the outcome was inactive. For the same compound, the values for the activation in experiment [5], in experiment [18] and in experiment [9] were 2.53%, 11.1% and 3.33%, respectively.

With `O=[N+]([O-])c1cc(N(CCO)CCO)ccc1NCCO`, the Potency entry in [19], in experiment [4], in experiment [6], in experiment [20], in experiment [7] and in experiment [17] was “inactive” throughout. The Potency result in [8], in [10], in experiment [12] and in [15] was “inactive” in each case. The compound was classed as inactive in experiment [3] and in [16]. Moreover, the activation in experiment [18] was -5.39% and -4.71%; in experiment [9] it was -0.608% and 1.27%.
